From article PMC4336329 (PLoS ONE, 2015)
Out of some 310,000 compounds screened, about 14,000 (4.5%) showed an effect of 50% or more. Effects have a minus sign here. This is one part of a sample in which strong results are shown more often than they occur.

These compounds were tested against human ether-à-go-go-related gene (hERG) potassium channel (human, UniProt Q12809) (assay: primary screen, population patch clamp on CHO cells stably expressing hERG; higher = less effect of the substance).
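Note: peak tail current of the secondary pulse compared with the same well before compound.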

Sequence of human ether-à-go-go-related gene (hERG) potassium channel (Q12809 whole entry, looked up): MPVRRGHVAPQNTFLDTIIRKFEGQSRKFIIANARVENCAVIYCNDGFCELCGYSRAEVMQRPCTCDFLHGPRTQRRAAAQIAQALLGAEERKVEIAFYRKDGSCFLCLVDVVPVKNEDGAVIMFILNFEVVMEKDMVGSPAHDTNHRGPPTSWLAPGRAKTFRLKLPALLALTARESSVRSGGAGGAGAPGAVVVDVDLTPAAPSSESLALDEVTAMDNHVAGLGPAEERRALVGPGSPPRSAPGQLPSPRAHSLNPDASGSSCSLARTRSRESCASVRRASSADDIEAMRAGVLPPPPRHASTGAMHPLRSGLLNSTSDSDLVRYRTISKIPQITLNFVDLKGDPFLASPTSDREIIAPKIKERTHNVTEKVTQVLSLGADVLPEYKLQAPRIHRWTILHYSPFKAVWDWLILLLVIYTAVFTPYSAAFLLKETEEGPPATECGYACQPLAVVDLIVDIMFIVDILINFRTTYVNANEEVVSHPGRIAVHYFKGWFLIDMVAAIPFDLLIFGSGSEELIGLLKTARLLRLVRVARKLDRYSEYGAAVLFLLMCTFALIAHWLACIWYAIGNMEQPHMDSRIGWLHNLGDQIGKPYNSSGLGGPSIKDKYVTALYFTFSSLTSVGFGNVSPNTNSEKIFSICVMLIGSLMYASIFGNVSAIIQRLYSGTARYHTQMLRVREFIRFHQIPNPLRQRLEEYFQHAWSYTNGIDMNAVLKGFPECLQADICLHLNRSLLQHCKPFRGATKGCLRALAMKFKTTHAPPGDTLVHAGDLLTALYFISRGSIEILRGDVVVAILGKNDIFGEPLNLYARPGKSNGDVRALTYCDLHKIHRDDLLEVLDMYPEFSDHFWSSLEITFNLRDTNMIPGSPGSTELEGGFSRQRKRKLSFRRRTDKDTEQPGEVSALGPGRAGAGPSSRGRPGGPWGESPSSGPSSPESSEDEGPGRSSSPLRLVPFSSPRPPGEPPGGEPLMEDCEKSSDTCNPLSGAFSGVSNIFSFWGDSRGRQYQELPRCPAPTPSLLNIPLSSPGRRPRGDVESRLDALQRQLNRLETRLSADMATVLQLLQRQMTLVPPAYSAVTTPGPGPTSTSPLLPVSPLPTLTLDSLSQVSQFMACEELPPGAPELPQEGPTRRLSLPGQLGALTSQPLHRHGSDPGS

Row | SMILES | hERG current change (%, negative = inhibition) at 10uM [%]
1 | COc1ccc(NC(=O)CN(C)C(=O)c2cn(-c3ccccc3)nc2-c2ccc(OC)cc2)cc1 | -7.66
2 | Cc1ccc(Cn2ncc3c(N4CCN(c5ccc(C)cc5)CC4)ncnc32)cc1 | 8.18
3 | Cc1ccc(NC(=S)NCCc2c[nH]c3ccccc23)cc1 | -1.12
4 | O=C(CN1C(=O)c2ccccc2C1=O)NCc1ccncc1 | -33.1
5 | Cc1ccc(N2CC(C(=O)N3CCc4ccccc4C3)CC2=O)cc1 (stereo not shown) | -44.5
6 | COc1ccc(S(=O)(=O)NCc2ccncc2)cc1NC(=O)c1ccc(Cl)cc1 | -67.4
7 | CCN1CCCC1CNC(=O)C(=O)NC1CC1 (stereo not shown) | 10.3
8 | Cl.N=c1n(Cc2ccccc2)c2ccccc2n1CC(O)COc1ccccc1 (stereo not shown) | -74.6
9 | Cc1ccc(S(=O)(=O)CCC(=O)NCc2ccc(Cl)cc2)cc1 | -3.96
10 | CCOC(=O)C1(Cc2cccc(OC)c2)CCN(Cc2cccc(OCC)c2O)CC1 | -56.8
11 | Cc1[nH]nc(-c2ccc(OCc3cnn(-c4ccccc4)c3)c(C)c2O)c1Oc1ccccc1 | 12
12 | CCN=C1SC(CC(=O)NCC)C(=O)N1CC (stereo not shown) | -12.5
13 | C=CCSc1nc(N)cc(=O)[nH]1 | 0.914
14 | CC(C)(C)NC(=O)N1CCC(CO)(Cc2ccccc2Cl)CC1 | -4.82
15 | CC1CCN(S(=O)(=O)c2ccc3c(c2)NC(=O)CS3)CC1 | -52.2
16 | CN1CCN(C(=O)CCn2c(=O)c3cccn3c3cccnc32)CC1 | 8.62
17 | CC(C)(C)C(=O)CSc1nnc(-c2cccs2)n1CC1CCCO1 (stereo not shown) | -12.4
18 | Cc1ccc(C2(C)NC(=O)N(CC(=O)Nc3cc(C)on3)C2=O)cc1 (stereo not shown) | -10.7
19 | N#CC1=C(N)Oc2cc(O)ccc2C1c1cccnc1 (stereo not shown) | 27.4
20 | COc1ccc(C2CC(c3ccc(Cl)cc3)=NN2C(C)=O)cc1 (stereo not shown) | -23.5
21 | CCC(=O)N/N=c1/sc2ccccc2n1C | 13.9
22 | COc1ccccc1Nc1nc(N)nc(CN2CCN(c3ccccc3)CC2)n1 | -52.9

Row | SMILES | hERG current change (%, negative = inhibition) at 10uM [%]
23 | CCCCNc1nc(-c2ccccc2)nc(-n2ccnc2)n1 | 12.2
24 | CC(NS(C)(=O)=O)C(c1cccs1)N1CCN(c2ccc(F)cc2)CC1 (stereo not shown) | -11.4
25 | O=c1[nH]c(CN2CCN(S(=O)(=O)c3ccc4ccccc4c3)CC2)nc2ccccc12 | 2.03
26 | Cc1nn(-c2ccccc2)c2nc(-c3ccccc3)cc(C(=O)N3CCOCC3)c12 | -25.9
27 | CCOC(=O)NC(=O)COC(=O)c1ccc(O)cc1 | -6.29
28 | CCCCOc1ccc(/C=N/Nc2cc(N3CCOCC3)nc(C)n2)cc1 | -30.5
29 | O=C(OCC(=O)c1ccc(Cl)cc1Cl)c1cnccn1 | -58.3
30 | O=c1[nH]n2c(C(F)(F)F)cc(C3CC3)nc2c1N=Nc1ccccc1 | 12.2
31 | O=C(c1ccc2c(=O)n(Cc3ccccc3Cl)c(=S)[nH]c2c1)N1CCCC1 | 4.9
32 | COc1ccc(C2=NS(=O)(=O)N(C)C(C(=O)Nc3ccc(C)cc3)=C2)cc1 | -2.89
33 | CC(C(=O)Nc1ccc(C#N)cc1)N(C)CC(=O)Nc1ccccc1Br (stereo not shown) | -17
34 | COCCNC(=O)CSc1ccccc1C(=O)NC1CCCc2ccccc21 (stereo not shown) | 5.31
35 | O=C(C1=C[C@@H](c2coc3ccccc3c2=O)C[C@@H](OCc2ccc(CO)cc2)O1)N1CCOCC1 | -24.7
36 | O=C1NC(Cc2c[nH]c3ccccc23)C(=O)N1CCOc1ccccc1 (stereo not shown) | -22.7
37 | CCC(=O)Nc1ccc2c(c1)nc(CCN1CCN(C)CC1)n2C | 29.3
38 | O=C(Nc1ccc(Cl)c(S(=O)(=O)N2CCOCC2)c1)c1ccc2c(c1)OCCO2 | 12.6
39 | Cc1ccc(C)c(NC(=O)COC(=O)c2cccc3c2C(=O)c2ccccc2C3=O)c1 | -14.2
40 | COc1cccc(/C=N/Nc2ncc(C(F)(F)F)cc2Cl)c1O | 36.1
41 | C=CCn1c(SCC(=O)Nc2cc(C)nn2-c2ccccc2)nnc1C1CCCCC1 | -14.1
42 | O=C(c1ccccc1)N1CCN(C(=S)NCCc2ccccc2)CC1 | -65.7
43 | CCOc1ccccc1NC(=O)CSc1nnc(Cn2c(=O)sc3ccccc32)n1C | -61.9
44 | CCN(CC)CCn1c(NCc2ccccn2)nc2ccccc21.Cl | -34.4

Row | SMILES | hERG current change (%, negative = inhibition) at 10uM [%]
45 | N#Cc1ccccc1Cn1c(-c2cscn2)nc2ccccc21 | -7.78
46 | O=C(c1ccoc1)N1CCC(CO)(CCc2ccccc2)CC1 | -28.7
47 | Cc1ncc([N+](=O)[O-])n1CC(=O)Nc1ccc(F)cc1F | 13.3
48 | CCOC(=O)C1=C(C)NC(=O)CC1c1ccccc1 (stereo not shown) | -0.777
49 | OCCCc1nc2n(n1)C(c1cccs1)C=C(c1ccccc1)N2 (stereo not shown) | -38.5
50 | CCOC(=O)N1CCN(Cc2cn3ccccc3n2)CC1.O=C(O)C(=O)O | 21.9
51 | Cc1c(C#N)c(N)nc(Cl)c1C#N | 25.9
52 | O=S(=O)(NCC(c1cccnc1)N1CCN(Cc2ccccc2)CC1)c1ccccc1 (stereo not shown) | -68.9
53 | Cn1c(=O)c2c(nc(CN3CCC(C(N)=O)CC3)n2CCc2ccccc2)n(C)c1=O | 4.44
54 | N#Cc1c(NC(=O)c2cc([N+](=O)[O-])ccc2N2CCOCC2)sc2c1CCCC2 | 4.02
55 | COc1ccc2nc(/C=N/NC(=O)CCCCCNC(=O)OC(C)(C)C)ccc2c1 | -0.0758
56 | CC(NC(=O)COC(=O)/C=C/c1cccc(C(F)(F)F)c1)c1ccccc1 (stereo not shown) | 15.2
57 | CC(C(=O)Nc1ccc(C#N)cc1)N(C)Cc1cccs1 (stereo not shown) | -56.7
58 | N#Cc1ccc(S(=O)(=O)N2CCN(c3ncccn3)CC2)cc1 | -17.9
59 | O=C(NCc1ccccc1Cl)C1CCN(S(=O)(=O)N2CCCC2)CC1 | 12.5
60 | O=C1CC(NS(=O)(=O)c2cccs2)CN1c1cccc(F)c1 (stereo not shown) | -6.29
61 | CC(=O)N(Cc1cccnc1)Cc1cc2ccccc2[nH]c1=O | 3.63
62 | O=C(CCCNS(=O)(=O)c1cccs1)N1CCN(c2ccc(F)cc2)CC1 | -43.2
63 | O=C(CN1CCN(Cc2ccc(Cl)cc2)CC1)N/N=C/c1ccncc1 | -80.1
64 | CCOC(=O)C1CCCN(CC(O)COCc2ccc3c(c2)OCO3)C1 (stereo not shown) | -23.5
65 | CCOc1ccccc1CNC(=O)c1ccc(Sc2ccc(Cl)cc2)c(NC(C)=O)c1 | -19.4
66 | CCOC(=O)Cn1c(=O)c2c(nc3n2CCCCN3c2ccc(OCC)cc2)n(C)c1=O | -41.4

Row | SMILES | hERG current change (%, negative = inhibition) at 10uM [%]
67 | OC1CCN(C(=S)NCCc2ccccc2)CC1 | -0.627
68 | CCCCNC(=O)CC1N=C2c3ccccc3N=C(SCC(=O)Nc3cccc(C)c3)N2C1=O (stereo not shown) | -52.6
69 | C/C(NC(=O)c1ccccc1)=C1/C(=O)CC2C1C2(C)C (stereo not shown) | 2.15
70 | Nn1c(SC/C=C/c2ccccc2)nnc1-c1ccncc1 | -8.06
71 | Cc1ccc(S(=O)(=O)NC(=NCC(=O)O)c2ccccc2)cc1 | 2.94
72 | CC(C)CNC(=O)CSc1nc2nn(-c3ccccc3)c(=O)c-2c2n1CCCCC2 | -18
73 | Cc1csc(NC(=O)CSc2nnc(-c3ccco3)n2C)n1 | -31.6
74 | Cc1ccc2c(c1)NC(=O)C(CC(=O)NCCCN1CCN(c3cc(C)ccc3C)CC1)O2 (stereo not shown) | -61.4
75 | COC(=O)c1cccc(NC(=O)CN2CCN(Cc3ccccc3)CC2)c1 | -16
76 | Cc1ccc(CN(Cc2ccccn2)C(=O)Nc2c(F)cccc2F)cc1 | -0.968
77 | O=[N+]([O-])c1ccc(Cl)c(NC(=S)N2CCCC2)c1 | 5.47
78 | CC1CCCN(CCCNC(=O)c2nn(C)c3c2CS(=O)(=O)c2ccccc2-3)C1 (stereo not shown) | -39.8
79 | COc1ccc(OC)c(NC(=S)NCCC(c2ccccc2)c2ccccc2)c1 | 1.73
80 | CCN(CC)CC(O)COc1ccccc1C(=O)CCc1ccccc1 (stereo not shown) | -3.49
81 | CC(=O)c1ccc(C(=O)Nc2nnc(-c3ccc(Cl)cc3)o2)cc1 | 4.1
82 | CC(C)/C=C/CN1CCCC(N2CCN(c3cccc(Cl)c3)CC2)C1 (stereo not shown) | -50.7
83 | O=C(c1cc2nc(-c3ccccc3)cc(-c3ccccc3)n2n1)N1CCN(C(=O)c2ccco2)CC1 | -56.9
84 | COc1cccc(C2=NOC(C(=O)Nc3ccc(OC)c(OC)c3)C2)c1 (stereo not shown) | -11.8
85 | CN(c1ccc(C(=O)N2CCCCCC2)cc1)S(=O)(=O)c1ccc(Cl)cc1 | -63
